{"source": "the OligoGym collection", "data": [{"target": "NMRAL1", "assay": "pooled miR-30 sensor sort-seq; sequence = guide strand", "conditions": "shRNA", "values": [{"sequence": "TTCTGCACCTTGCAGCCTCAGC", "sensor-assay potency score (higher = more potent)": -0.852}, {"sequence": "TTTGCTGCCTTCTTCCTAGGGT", "sensor-assay potency score (higher = more potent)": 0.121}, {"sequence": "TTGGCATCGTGCACGACCTTGC", "sensor-assay potency score (higher = more potent)": 0.214}, {"sequence": "TTCGTAGTCCTCAGGAGTCATC", "sensor-assay potency score (higher = more potent)": -1.71}, {"sequence": "TAGTCCTCAGGAGTCATCTTGG", "sensor-assay potency score (higher = more potent)": -0.467}, {"sequence": "TAATTGGTCACGATGAAGGTGG", "sensor-assay potency score (higher = more potent)": -0.074}, {"sequence": "TCCTTTGCTGCCTTCTTCCTAG", "sensor-assay potency score (higher = more potent)": -1.25}, {"sequence": "TACTTCTGCACCTTGCAGCCTC", "sensor-assay potency score (higher = more potent)": -0.418}, {"sequence": "TACTCCTCGGCCGTGTGCCTGC", "sensor-assay potency score (higher = more potent)": -0.836}, {"sequence": "TCGGGTCACCACTCGAACCTTG", "sensor-assay potency score (higher = more potent)": -0.891}]}, {"target": "NMUR2", "assay": "pooled miR-30 sensor sort-seq; sequence = guide strand", "conditions": "shRNA", "values": [{"sequence": "TTGTTGACTGATTTTCTGCAGG", "sensor-assay potency score (higher = more potent)": -0.441}, {"sequence": "TTGAACACAGCAGCCAGGGATT", "sensor-assay potency score (higher = more potent)": -1.59}, {"sequence": "TTCTTGACATCTGTTCACTAGA", "sensor-assay potency score (higher = more potent)": -0.341}, {"sequence": "TTTCTTTAGTCTGAGTGCCATG", "sensor-assay potency score (higher = more potent)": -1.41}, {"sequence": "TTGGGGACCTATATCTTCGGTC", "sensor-assay potency score (higher = more potent)": -0.773}, {"sequence": "TTTGTCTTTCTTTAGTCTGAGT", "sensor-assay potency score (higher = more potent)": -1.1}, {"sequence": "TGGATCTTCTAGTTTCTGCTGG", "sensor-assay potency score (higher = more potent)": 0.385}, {"sequence": "TAGTTTGTTCTTGACATCTGTT", "sensor-assay potency score (higher = more potent)": -0.227}, {"sequence": "TTGTTCTTGACATCTGTTCACT", "sensor-assay potency score (higher = more potent)": -0.626}, {"sequence": "TTGACTGATTTTCTGCAGGGTC", "sensor-assay potency score (higher = more potent)": -0.256}, {"sequence": "TTTGAATATTTGCATTCCCTTC", "sensor-assay potency score (higher = more potent)": -0.976}, {"sequence": "TACATGAGTTGTAAGAGCCATT", "sensor-assay potency score (higher = more potent)": -0.996}]}, {"target": "NODAL", "assay": "pooled miR-30 sensor sort-seq; sequence = guide strand", "conditions": "shRNA", "values": [{"sequence": "TTTATGGTGATCTAGGAGCACT", "sensor-assay potency score (higher = more potent)": -0.921}, {"sequence": "TGGTGATCTAGGAGCACTCTGC", "sensor-assay potency score (higher = more potent)": -1.24}, {"sequence": "TTGGAGAATACATGAAAGCTAT", "sensor-assay potency score (higher = more potent)": -0.351}, {"sequence": "TTTCAGCAGACTCTGGATGTAT", "sensor-assay potency score (higher = more potent)": -0.374}, {"sequence": "TGTCTTTATGGTGATCTAGGAG", "sensor-assay potency score (higher = more potent)": -0.744}, {"sequence": "TAAAGAACTCATGCACTTGTGC", "sensor-assay potency score (higher = more potent)": 0.25}, {"sequence": "TGATCTAGGAGCACTCTGCCAT", "sensor-assay potency score (higher = more potent)": -0.476}, {"sequence": "TAACGTTTCAGCAGACTCTGGA", "sensor-assay potency score (higher = more potent)": 1.03}, {"sequence": "ATGTATGCATGGTTGGTCGGAT", "sensor-assay potency score (higher = more potent)": -0.818}, {"sequence": "TTCAGTAAAGAGAACATCCAGC", "sensor-assay potency score (higher = more potent)": 0.203}, {"sequence": "TTATCCACATACAGCATGCTCA", "sensor-assay potency score (higher = more potent)": -0.807}, {"sequence": "TCTGCCATTATCCACATACAGC", "sensor-assay potency score (higher = more potent)": -1.71}]}, {"target": "NOL7", "assay": "pooled miR-30 sensor sort-seq; sequence = guide strand", "conditions": "shRNA", "values": [{"sequence": "TCGATGAACAGCTCCTCGCGTC", "sensor-assay potency score (higher = more potent)": -0.7}, {"sequence": "TTGTACTTTAACTTTCTTGGAG", "sensor-assay potency score (higher = more potent)": -0.0182}, {"sequence": "TTATTTACAGTAGTCCTGTTGG", "sensor-assay potency score (higher = more potent)": -0.0686}, {"sequence": "TGTACTTTAACTTTCTTGGAGT", "sensor-assay potency score (higher = more potent)": -0.613}, {"sequence": "TTTTGTACTTTAACTTTCTTGG", "sensor-assay potency score (higher = more potent)": -0.17}, {"sequence": "TTTCTGACCATCCACCGTCTTT", "sensor-assay potency score (higher = more potent)": -1.02}]}]}
